Bioassay records deposited in PubChem BioAssay by National Center for Advancing Translational Sciences (NCATS).
nsP2pro inh: blocks chikungunya virus nsP2 protease peptide cleavage; Potency, µM (doses to about 24.9 µM), usual class: inhibitors; Q8JUX6; FRET peptide cleavage, nsP2pro, fluorescence 1 h; hit rate 1.1% among 31,000; calls by dose curve; note: nearly all actives have a fitted effect of over 60% in size
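Recombinant nsP2pro (150 nM) was preincubated with compound 15 min at room temperature in 10 mM Tris-HCl pH 8.0, 0.01% Tween 20. Peptide 2 FRET substrate (2.5 uM) was then added and fluorescence read after 1 h. Seven-point series, up to 25 uM.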
Of the large screens only hits and unclear results are named; the others gave an inactive call; ! = not active in a repeat. This is one part of a sample in which hits are shown more often than they occur.

O=C1NC(=NC2CCCCC2)C2(CCN(CC3CCCCC3)C2)N1c1cccnc1 (stereo not given)	none
COc1ccc(C(=O)N2CC(CO)C3(CCNCC3)C2)cc1 (stereo not given)	none
Cc1ccc(S(=O)(=O)Nc2ccccc2C(=O)Nc2nccs2)cc1	none
COc1ccc(-c2cc(C(=O)N3CCOC(c4ccc(F)cc4)C3)[nH]n2)cc1 (stereo not given)	none
CC1CC2OCC3(O)CCC(O)C(C14CC(c1ccoc1)OC4=O)C23CO (stereo not given)	none
Cc1cc(CN2CCC23Cc2ccccc2NC3=O)no1 (stereo not given)	none
CCCC1CCN(C(=O)CC(c2ccc3c(c2)OCO3)c2c(O)cc(OC)cc2OC)C1 (stereo not given)	none
Cc1noc(C)c1S(=O)(=O)Nc1cnccc1C(=O)Nc1nc(-c2ccccc2)cs1	none
CC(C)N[C@@H]1CCn2c(=O)[nH]c3cccc(c32)[C@H]1O	nsP2pro inh 11µM
O=C(Nc1cccc(Cl)c1)c1cc(-c2ccc[nH]2)n[nH]1	none
CC(=O)OC1CC(O)C(C)(C)C2CC(OC(C)=O)C3(C)C(CCC4(C)C(c5ccoc5)C(=O)C5OC543)C12C (stereo not given)	none
Cc1c(-c2ccccc2F)[nH]c2ccc(CNC(=O)C3C=CCN3)cc12 (stereo not given)	none
COC1=C2C[C@H](C)C[C@H](OC)[C@H](O)[C@@H](C)/C=C(/C)[C@H](OC(N)=O)[C@@H](OC)/C=C\C=C(\C)C(=O)NC(=CC1=O)C2=O	nsP2pro inh 12.4µM
O=C(NCC1CC1)c1nc2c(o1)CCN(CCCc1ccccc1)CC2	nsP2pro inh 10µM
O=C1Nc2ccccc2CN(C/C=C/c2ccccc2)C12CCNC2 (stereo not given)	none
CC(C)=CC(=O)N[C@H]1C[C@@H](C(=O)N[C@H](Cc2ccccc2)C(N)=O)N(C(=O)C=C(C)C)C1	none
COCCNC(=O)C1CCC(=O)N1C1CCNCC1 (stereo not given)	none
O=C(O)c1ccc(-c2noc(-c3ccc(Cl)cc3)n2)cc1	none
COc1cc(O)c(C(CC(=O)N2CCCC(C(C)C)C2)c2ccc3c(c2)OCO3)c(OC)c1 (stereo not given)	none
O=C(O)Cc1cccn1-c1ccc(Cl)cc1	nsP2pro inh 4.47µM
CC[C@H]1OC(=O)C[C@@H](OC(C)=O)[C@H](C)[C@@H](O[C@@H]2O[C@H](C)[C@@H](O[C@H]3C[C@@](C)(O)[C@@H](OC(=O)CC(C)C)[C@H](C)O3)[C@H](N(C)C)[C@H]2O)[C@@H](CC=O)C[C@@H](C)C(=O)/C=C/C(C)=C/[C@@H]1CO[C@@H]1O[C@H](C)[C@@H](O)[C@@H](OC)[C@H]1OC	none
Cc1csc(CN(C)c2ncnc3ccc(-c4ccc5c(c4)OCO5)cc23)n1	none
Cc1cc(C)n(CC(=O)N2CCC3(CC2)CC(CN2CCOCC2)N(C)C3)n1 (stereo not given)	none
CCC1C(=O)NCCN1Cc1cn(-c2cccc(F)c2)nc1-c1ccc(C)o1 (stereo not given)	nsP2pro inh 11µM
Cc1cccc(S(=O)(=O)Nc2cnccc2C(=O)Nc2nc(-c3ccccc3)cs2)c1	none
COc1ccc(S(=O)(=O)Nc2ccc(C)n(CC(=O)O)c2=O)cc1	none
CC(C)(O/N=C(\C(=O)N[C@@H]1C(=O)N2C(C(=O)[O-])=C(C[N+]3(CCNC(=O)c4ccc(O)c(O)c4Cl)CCCC3)CS[C@H]12)c1csc(N)n1)C(=O)O	none
CC(C)=CCC(O)/C(C)=C/CO[C@@H]1O[C@H](CO)[C@@H](O)[C@H](O)[C@H]1O (stereo not given in full)	none
CC(=O)c1ccc(NC(=O)OC[C@H]2C[C@@H]3CCN2C[C@@H]3c2cc(C3CCCC3)nc(-c3ccncc3)n2)cc1	none
O=C(NC1CC1)[C@@H]1CN(CCCc2ccccc2)C[C@H]1CO	none
CC(C)=C/C(C)=N\Nc1nncc2ccccc12	none
C/C(=C(\CCOP(=O)(O)O)SC(=O)c1ccccc1)N(C=O)Cc1cnc(C)nc1N	none
COc1ccc(CN2CCc3nc(C(=O)NCCOc4ccccc4)oc3CC2)cn1	nsP2pro inh 3.5µM
C/C(=C\c1ccc2c(c1)OCCO2)C1Nc2cccc3cccc(c23)N1	none
O=C(O[C@H]1C[N+]2(CCCOc3ccccc3)CCC1CC2)C(O)(c1cccs1)c1cccs1	none
C=CCN1CCN(C(=O)[C@@]23CCCC[C@H]2N(CCC(C)C)C(=O)CC3)CC1	none
Cc1c(Cl)c(C)[n+]([O-])c(Cl)c1-c1noc(-c2cc(O)c(O)c([N+](=O)[O-])c2)n1	none
O=C(NCc1ccc(F)cc1)c1nnc(Cc2cccc(F)c2)o1	none
CN(Cc1nc(-c2ccccc2)no1)C(=O)c1cccc(C2CCNC2)c1 (stereo not given)	none
COc1ccc(C(=O)Nc2nc(-c3ccccc3)cs2)c(OC)c1	none
O=C(Nc1ccc(F)cc1)c1cc(-c2ccc[nH]2)n[nH]1	nsP2pro inh 10µM
COc1ccc(C(=O)n2nc(-c3ccco3)nc2NCc2cccs2)cc1OC	nsP2pro inh 13µM
O=C(Nc1cccc(F)c1)[C@@H]1C[C@@H](c2cccc(C(F)(F)F)c2)N(CC2CCOCC2)C1	none
NCc1ccccc1CC(=O)N[C@@H]1C(=O)N2C(C(=O)O)=C(CSc3nnnn3CC(=O)O)CS[C@H]12	nsP2pro inh 12µM
C[S+](CC[C@H](N)C(=O)O)C[C@H]1O[C@@H](n2cnc3c(N)ncnc32)[C@H](O)[C@H]1O (stereo not given in full)	none
C[C@@](Cc1ccc(O)c(O)c1)(NN)C(=O)O	nsP2pro inh 11µM
Cc1oc2c(c1C(=O)N1CCOCC1)CN(Cc1cccnc1)CC2	none
Cc1cc(C)nc(NC(=S)N2CCN(c3nccc4ccccc34)CC2)c1	none
O=C(NCC1CC1)C1CN(Cc2ccccc2)C(=O)N1 (stereo not given)	none
CCOc1cccc(CNc2ccc(O)cc2)c1OCc1ccccc1Cl	nsP2pro inh 11.2µM
COc1ccccc1-c1cc([C@H]2CN3CC[C@H]2C[C@@H]3COC(=O)NC2CCCCC2)nc(C)n1	nsP2pro inh 10µM
CCCCCCCCCCCCCCCCOc1nc2ccc(C)cc2c(=O)o1	none
CN(C)C(=O)N1CCN(C2CCNCC2)C(=O)C1	nsP2pro inh 13µM
OCc1ccc(-c2ccc3ncnc(N4CCOCC4)c3c2)o1	nsP2pro inh 12.6µM
CC1CCc2c(sc(NC(=O)COc3ccccc3)c2C(=O)Nc2ccccc2Cl)C1 (stereo not given)	none
CC12CCC3C(CCC4CC(O)CCC43C)C1CCC2=O (stereo not given)	none
CC1CCN(CCNC(=O)c2cc3cn(C(C)C)cc3s2)CC1	none
CNC(=O)c1cccc(-c2cnc(Nc3ccc(Cl)cn3)c3c2CCO3)c1	none
OC(CN1CCN(c2cccc(Cl)c2)CC1)C(c1ccccc1)c1ccccc1 (stereo not given)	none
CC(C)C(=O)OC[C@H]1O[C@@H](n2ccc(NO)nc2=O)[C@H](O)[C@@H]1O	none
N/C(=N\c1nnc(-c2ccncc2)s1)Nc1ccc(F)c(C(F)(F)F)c1	none
Cc1cc(=O)oc2cc(SC3=NS(=O)(=O)c4ccccc43)ccc12	none
CC(C)NC(=O)N[C@H]1C[C@H]2C(=O)NC[C@@H](CCC(=O)N3CCN(c4ccccn4)CC3)N2C1	none
Cc1cc(C)nc(NC(=S)N2CCN(c3cnc4nccn4c3)CC2)c1	none
O=C(Nc1ccc(F)cc1)c1ccc2cc[nH]c2n1	none
CCCCc1nnc(-c2cnn(C)c2N)n1CCCn1ccnc1	none
Fc1ccc(-c2ccc(CNCCSc3nnnn3-c3ccccc3)o2)cc1	nsP2pro inh 12.6µM
COc1cc(/C=C/C(=O)O)ccc1O	none
CCOC(=O)c1cnn(-c2ccccc2)c1NC(=O)c1cc2nc(-c3ccco3)cc(C(F)(F)Cl)n2n1	nsP2pro inh 11µM
O=C(c1cccc(Br)c1)N1CCC(N2CCCC2)CC1	none
COc1cccc(-c2ccc(-c3nc4ccccc4c(=O)[nH]3)o2)c1	none
CCOC(=O)c1cn(C2CN(S(=O)(=O)Cc3ccccc3)C2)nn1	none
